Bioassay records: PubChem BioAssay, Broad Institute
C diff HTS: C. difficile growth inhibition. Clostridium difficile clinical isolate growth, OD600, 24 h; active compounds read low. growth activity, negative = inhibition, % at 16 µg/mL (by protocol). 86,000 compounds, 0.25% hits. AID 1259249;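 active = mean growth activity at or below -80% and every replicate also at or below -80%; inconclusive = mean at or below -80% but some replicate above -80%; inactive = mean growth activity above -80%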;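 note: 0% = DMSO wells and -100% = levofloxacin 16 µg/mL wells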
T cruzi growth: T. cruzi proliferation inhibition; T. cruzi beta-gal in NIH3T3, GalScreen luminescence, 90 h; inhibition, % at 8.34 µM; 77,000 compounds, 5.9% hits;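 active = mean inhibition above about 93%, with at least 55% of replicates each passing it, limit read from the data, passing the limit was not always enough; inconclusive = only one of those two conditions holds; inactive = neither condition holds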
Pf Dd2 inh: blocks growth of Plasmodium falciparum Dd2 parasites; AID 1159554; activity change, % at 10 µM; P. falciparum Dd2 growth, SYBR Green, 72 h; active compounds read low; 94,000 compounds, 2.3% hits; in the data active = activity change below about -80%; inconclusive = no clear call, values can overlap the other calls
* marks the source's active call; other numbers are inactive results; ? = inconclusive; nt = no result given; ! = a repeat was not active. Rows were chosen to be rich in hits. Some 6.7% of all compounds tested hit in one or more screens of this group.

SMILES | C diff HTS | T cruzi growth | Pf Dd2 inh
C[C@@H]1CN([C@H](C)CO)C(=O)c2cccc(NC(=O)c3nc4ccccc4s3)c2O[C@H]1CN(C)Cc1ccc(Cl)c(Cl)c1 | 2 | 94 | -55
COc1ccc(OC(=O)N(C)C[C@H]2OCc3cn(nn3)CCCC(=O)N([C@H](C)CO)C[C@H]2C)cc1 | 2 | 22 | 2
Cc1noc(C)c1S(=O)(=O)Nc1ccc2c(c1)CC(=O)N([C@H](C)CO)C[C@H](C)[C@H](CN(C)S(=O)(=O)c1ccc(Cl)cc1)O2 | 17 | 12 | -55
C[C@@H]1CN([C@H](C)CO)C(=O)c2cc(C#CC3CCCCC3)cnc2O[C@@H]1CN(C)C(=O)C1CCCCC1 | -6 | -16 | -36
O=C(C[C@H]1C=C[C@H](NS(=O)(=O)c2ccccc2)[C@@H](CO)O1)NCc1ccncn1 | -1 | -26 | 10
CCC(=O)N[C@@H]1CC[C@H](CCn2cc(CN(C)C)nn2)O[C@@H]1CO | -2 | nt | 13
C[C@@H]1CN([C@H](C)CO)C(=O)c2cc(NS(=O)(=O)c3ccc(F)cc3)ccc2O[C@H]1CN(C)CC1CCCCC1 | 2 | 3 | 4
C[C@@H]1CCCCO[C@@H](CN(C)C(=O)Nc2cccc3ccccc23)[C@H](C)CN([C@H](C)CO)C(=O)c2cc(NC(=O)Nc3ccccc3)ccc2O1 | 3 | 85 | -47
COc1ccc(CN(C)C[C@H]2Oc3c(NC(=O)Nc4ccc(C(F)(F)F)cc4)cccc3C(=O)N([C@H](C)CO)C[C@@H]2C)cc1 | 2 | nt | -4
C[C@H]1CN([C@@H](C)CO)C(=O)c2cc(NC(=O)Nc3ccc(C(F)(F)F)cc3)ccc2O[C@@H]1CN(C)Cc1ccccc1 | 1 | 15 | 14
O=C(C1CC1)N1CC(=O)N2[C@H](CO)[C@@H](c3ccc(C#CCc4ccccc4)cc3)[C@@H]2C1 | -26 | nt | -88*
C[C@@H]1CN([C@@H](C)CO)C(=O)c2cc(NC(=O)Nc3ccc(C(F)(F)F)cc3)ccc2O[C@@H]1CN(C)CC1CCCCC1 | 31 | 71 | -83*
CNC[C@H]1Oc2c(NC(=O)c3cc(C)nn3C)cccc2C(=O)N([C@H](C)CO)C[C@H]1C | 2 | nt | 22
O=C(N[C@H]1CC[C@@H](CCn2cc(-c3cccnc3)nn2)O[C@@H]1CO)c1ccccc1F | nt | -28 | 6
N#Cc1ccc(-c2ccc3c(c2)[C@H]2[C@H](CCN2C(=O)c2ccncc2)[C@H](CO)N3)cc1 | -80* | 52 | -10
Cc1ccc(-c2ccc3c(c2)O[C@H](CN(C)C(=O)Nc2ccc(F)cc2)[C@@H](C)CN([C@H](C)CO)S3(=O)=O)cc1 | 2 | 16 | 9
COc1cccc(-c2ccc3c(c2)[C@H]2[C@H](CCN2C(=O)C2CCCCC2)[C@@H](CO)N3)c1 | -5 | nt | -88*
CCNC(=O)C[C@@H]1CC[C@H]2[C@@H](COc3ccc(NC(=O)Nc4cccc(C)c4)cc3C(=O)N2C)O1 | -2 | -13 | -7
CO[C@@H]1CN(C)C(=O)c2cc(NC(=O)CC(F)(F)F)ccc2OC[C@@H](C)N(CC2CC2)C[C@@H]1C | -6 | nt | 44
CC=Cc1ccc2n(c1=O)C[C@H]1[C@H](CO)[C@@H](C(=O)NCC)[C@@H]2N1Cc1ccccc1 (mixture of isomers) | -4 | 32 | 2
O=C(C[C@@H]1CC[C@H]2[C@@H](COC[C@H](O)CN2C(=O)c2ccncc2)O1)NCc1ccc(-c2ccccc2)cc1 | -11 | 56 | -6
C[C@@H]1CCCCO[C@@H](CN(C)Cc2ccc3c(c2)OCO3)[C@@H](C)CN([C@H](C)CO)C(=O)c2cc(NC(=O)Nc3ccc4c(c3)OCO4)ccc2O1 | nt | 41 | 4
CO[C@@H]1CN(C)C(=O)c2cc(NS(=O)(=O)CC(F)(F)F)ccc2OC[C@@H](C)N(C(=O)c2ccc3c(c2)OCO3)C[C@@H]1C | nt | nt | -10
Cc1ccc(S(=O)(=O)N(C)C[C@H]2OCCCC[C@H](C)Oc3ccc(NC(=O)NC4CCCCC4)cc3C(=O)N([C@@H](C)CO)C[C@H]2C)cc1 | 1 | 25 | -86*
CCCNC(=O)Nc1ccc2c(c1)C(=O)N(C)[C@@H]1CC[C@H](CC(=O)NCCCN(C)C)O[C@@H]1CO2 | -1 | 18 | 4
SMILES | C diff HTS | T cruzi growth | Pf Dd2 inh
C[C@@H]1CN([C@H](C)CO)C(=O)c2cc(NC(=O)Cc3ccccc3)ccc2O[C@H]1CN(C)Cc1ccc(C(=O)Nc2ccccc2N)cc1 | -7 | 66 | -51
Cc1ccc(S(=O)(=O)N(C)C[C@@H]2OCCCC[C@H](C)Oc3ccc(NC(=O)NC4CCCCC4)cc3C(=O)N([C@H](C)CO)C[C@H]2C)cc1 | -1 | 90 | -85*
COc1ccc2c3c(n(C)c2c1)[C@H](CO)N(S(C)(=O)=O)CC31CCN(C(=O)CN(C)C)CC1 | -3 | nt | -12
C[C@H](CO)N1C[C@H](C)[C@H](CN(C)Cc2ccncc2)Oc2cc(C#C[C@@H](C)O)ccc2S1(=O)=O | 2 | 91 | -8
COc1cccc(S(=O)(=O)N2C[C@@H]3N[C@H](C2)C3c2ccc(-c3cccc(C)c3)cc2)c1 (stereo partly drawn) | -94*! | nt | 11
COc1ccc2c3c(n(C)c2c1)[C@@H](CO)N(C(=O)C1CCCC1)CC31CCN(C(=O)Nc2cccc(F)c2)CC1 | 0 | nt | -91*
COc1ccc2c3c(n(C)c2c1)[C@H](CO)N(C(=O)C1CC1)CC31CCN(C(=O)Nc2cccc(F)c2)CC1 | 16 | nt | -82*
C[C@@H]1CN([C@H](C)CO)C(=O)c2cc(/C=C/c3ccccc3)cnc2O[C@@H]1CN(C)C(=O)C1CC1 | 3 | nt | -86*
CCCNC(=O)N1[C@H](C#N)[C@H](c2ccc(-c3cccc(OC)c3)cc2)[C@H]1CO | 12 | 77 | -85*
O=C(NC1CCC1)[C@H]1[C@H](CO)[C@H]2Cn3c(ccc(-c4ccccc4)c3=O)[C@@H]1N2 | -1 | 17 | 11
COc1ccc2c3c(n(C)c2c1)[C@@H](CO)N(C(=O)Nc1cccc(F)c1)CC31CN(Cc2nccs2)C1 | -10 | nt | -85*
N#Cc1ccc(-c2ccc([C@@H]3[C@@H]4CN(S(=O)(=O)Cc5ccccc5)C[C@H]3N4)cc2)cc1 | 30 | nt | -86*
CO[C@H](CN(C)S(=O)(=O)c1cccc(Cl)c1)[C@@H](C)CN([C@@H](C)CO)S(=O)(=O)c1ccc(Cl)cc1 | nt | 91 | -14
CCC(=O)N(C)C[C@@H]1Oc2cc(C#Cc3ccccc3)ccc2S(=O)(=O)N([C@H](C)CO)C[C@@H]1C | -7 | nt | -72
COc1cccc(CN2CC3(CN(Cc4ccccn4)C3)c3c([nH]c4cc(OC)ccc34)[C@H]2CO)c1 | 13 | nt | -87*
C[C@@H]1CN([C@H](C)CO)S(=O)(=O)c2ccc(C#Cc3ccncc3)cc2O[C@@H]1CN(C)C | 6 | -17 | -34
COc1ccc(S(=O)(=O)N(C)C[C@@H]2Oc3c(NC(=O)Nc4c(C)noc4C)cccc3C(=O)N([C@H](C)CO)C[C@H]2C)cc1 | nt | 68 | -18
C[C@@H]1CN([C@@H](C)CO)C(=O)c2cc(NC(=O)Cc3ccccc3)ccc2O[C@@H]1CN(C)Cc1ccc(C(=O)Nc2ccccc2N)cc1 | 3 | 44 | -86*
